Measured values taken from PubChem BioAssay (NCI).
The panel holds about 79,000 compounds, 15% with a hit somewhere; the sample as a whole holds those more often. Cut-off read from the data, not from the text of the source: active = growth inhibition above about 70%; inactive = the rest. Where a SMILES comes first, the peptide text is derived from it. The star is where a group is joined. Cbz = O=C(OCc1ccccc1)*; Boc = CC(C)(C)OC(=O)*; tBu = CC(C)(C)*

Legend:
[1] = NCI Yeast Anticancer Drug Screen. Data for the rad50 strain (AID 155);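 note: 0% = growth of vehicle-only cultures of the same strain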; conditions: S. cerevisiae rad50 strain growth inhibition, stronger effect = higher value; at 50.0 µM unless noted
How it was run: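 Relative growth inhibition (compound vs vehicle) was measured in yeast with a defined repair-gene alteration.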

[2] = NCI Yeast Anticancer Drug Screen. Data for the mec2-1 strain (AID 157); conditions: S. cerevisiae mec2-1 strain, stronger effect = higher value; at 50.0 µM unless noted
How it was run: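 Each compound was tested on mec2-1 yeast, a strain altered in DNA damage repair or cell cycle control. Growth inhibition is reported relative to vehicle.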

[3] = NCI Yeast Anticancer Drug Screen. Data for the sgs1 mgt1 strain (AID 161);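 note: 0% = growth of cultures given vehicle only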; conditions: S. cerevisiae sgs1 mgt1 strain, stronger effect = higher value; at 50.0 µM unless noted
How it was run: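 Genetically altered yeast, compound exposure, growth inhibition relative to vehicle.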

[4] = NCI Yeast Anticancer Drug Screen. Data for the cln2 rad14 strain (AID 165);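 note: 0% = growth equal to vehicle treated cultures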; conditions: S. cerevisiae cln2 rad14 strain, stronger effect = higher value; at 50.0 µM unless noted
How it was run: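 Test compounds were added to cln2 rad14 yeast cultures; inhibition of growth was then determined by comparison with vehicle treatment.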

[5] = NCI Yeast Anticancer Drug Screen. Data for the bub3 strain (AID 167); conditions: S. cerevisiae bub3 mutant strain, stronger effect = higher value; at 50.0 µM unless noted
How it was run: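 Screening used yeast with an engineered genetic alteration affecting cell cycle control. Compound-exposed cultures were compared with vehicle cultures, and reduced growth was taken as inhibition.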

[6] = NCI Yeast Anticancer Drug Screen. Data for the mlh1 rad18 strain (AID 175); conditions: S. cerevisiae mlh1 rad18 strain growth inhibition, stronger effect = higher value; at 50.0 µM unless noted
How it was run: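 Inhibition values reflect reduced growth of mutant yeast versus vehicle-treated controls following compound exposure; the mutations affect DNA damage repair.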

Measured: growth inhibition

COc1cccc(C#CC(=O)O)c1
inactive: [1] -25.6% | [2] -20.9% | [3] -18.9% | [4] -5.35% | [5] -21.9% | [6] -11.6%

CC(C)C(=O)NS(=O)(=O)c1ccccc1
inactive: [1] -14.6% | [2] -3.8% | [3] 0.5% | [4] -7.55% | [5] -14.4% | [6] -27.9%

O=C(CC(CC(=O)C(c1ccccc1)c1ccccc1)c1ccccc1)C(c1ccccc1)c1ccccc1
inactive: [1] 45.9% | [2] 18% | [3] 61.9% | [4] -0.6% | [5] -8.3% | [6] 29.6%

O=C1NCCCC1C(=O)Nc1cccc2c1NCCC2 (stereo not drawn)
inactive: [1] -10.2% | [2] -40.4% | [3] 0.95% | [4] -1.45% | [5] 39.6% | [6] -32.4%

O=S1(=O)C(=C(c2ccccc2)c2ccccc2)S(=O)(=O)c2ccccc21
inactive: [1] 39.7% | [2] 13.3% | [3] 13.9% | [4] 23.9% | [5] -6.55% | [6] 29.1%

O=c1[nH]cnc2nc(N3CCOCC3)sc12
inactive: [1] -15.7% | [2] -4.6% | [3] -1.7% | [4] -5.8% | [5] -6.5% | [6] -4.65%

CC(OC(C)(C)C)C(NC(=O)C(CCCCNC(=O)OC(C)(C)C)NC(=O)C(Cc1c[nH]c2ccccc12)NC(=O)C(Cc1ccccc1)NC(=O)OCc1ccccc1)C(=O)NC(Cc1ccccc1)C(=O)O (stereo not drawn) (Cbz-FWK(Boc)T(tBu)F-OH; configuration not given here)
inactive: [1] -10.3% | [2] -16.6% | [3] -24.2% | [4] 24.4% | [5] 1.3% | [6] -19.4%

CC(C)C1Oc2ccc(Br)cc2C1O (stereo not drawn)
inactive: [1] 11.2% | [2] 8.15% | [3] 2.25% | [4] -13.1% | [5] 18.7% | [6] 5.6%

Cc1ccccc1C(=O)C[n+]1ccccc1C
inactive: [1] -11.8% | [2] 15.5% | [3] -5.7% | [4] -21.6% | [5] 4.1% | [6] 8.3%

Cc1cc(-c2cccc3ccccc23)[n+]([O-])cc1C
inactive: [1] 15.6% | [2] 1.15% | [3] 17.2% | [4] -16.3% | [5] -24.1% | [6] 11.8%

O=c1c2ccccc2c(=O)c2c1c1c(=O)c3ccccc3c(=O)c1c1c(=O)c3ccccc3c(=O)c21
inactive: [1] 22.2% | [2] 9.65% | [3] 30.2% | [4] 29.6% | [5] 0.5% | [6] 22.4%

CCN(CC)CCNc1ccc2ncn3c4cc(=O)ccc4c(O)c1c23
inactive: [1] -2.3% | [2] -31.5% | [3] -46.4% | [4] 7.9% | [5] -7.85% | [6] 4.3%

CC(C)N(C(=O)c1ccc(C(=O)N(c2ccccc2)C(C)C)cc1)c1ccccc1
inactive: [1] -40.5% | [2] -7.45% | [3] -1.25% | [4] 36% | [5] -3.45% | [6] 14.4%

CN(C)C[C@@H]1C2C=CC(C2)[C@@H]1CO (stereo partly drawn)
inactive: [1] -6.5% | [2] 4.55% | [3] -0.9% | [4] 4.95% | [5] 2.25% | [6] -10.6%

CC1(C)OC2OC3C(Br)C(=O)OC3C2O1 (stereo not drawn)
inactive: [1] 14.8% | [2] -8.45% | [3] 24.7% | [4] 9.65% | [5] 24.1% | [6] 26.2%

CC1CCC(OC(=O)CCC2CCCCC2)CC1 (stereo not drawn)
inactive: [1] -1.6% | [2] -12.1% | [3] 4.35% | [4] -34.2% | [5] -12.4% | [6] -18.3%

OCCCC(O)CCC(O)CCC(O)CCCO (stereo not drawn)
inactive: [1] -4% | [2] -20.1% | [3] 9.15% | [4] 9.5% | [5] -22.8% | [6] 5.15%

CC(=O)OCC(OC(C)=O)C(OC(C)=O)C(/C=N/N(C(C)=O)S(=O)(=O)c1ccc(/C=C2\NC(=O)NC2=O)cc1)OC(C)=O (stereo not drawn)
inactive: [1] -42.5% | [2] -23.6% | [3] -34.6% | [4] -2.45% | [5] -18.9% | [6] -25.6%
